From PubChem BioAssay
Vif inh: blocks HIV Vif function. HEK293T cells, Vif self-association by quenched fluorescence, imaging, 24 h. inhibition, % at 7.49 µM. 340,000 compounds, 0.35% hits; in the data active = inhibition above about 50%, passing the limit was not always enough; inconclusive = no clear call, values can overlap the other calls; inactive = below about 31%
RAD54 branch: inhibitors of human RAD54 branch migration; inhibition, % at 10.4 µM; RAD54 Holliday junction branch migration, FAM/BHQ fluorescence; AID 602329; 360,000 compounds, 0.14% hits;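 active = mean normalized replicate activity at least 40 and at least half of replicates scoring 40 or more; inconclusive = only one of the two criteria met; inactive = mean below 40 and under half of replicates reaching 40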;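 also: 0% = median of neutral control wells and 100% = median of positive control wells; inhibitors cause a drop in the FAM fluorescence signal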
Myeloid diff MLP: myeloid differentiation induction; ER-HoxA9 myeloid progenitors, lysozyme-GFP differentiation, flow cytometry; calls only at 10 µM; 360,000 compounds, 1% hits; AID 624256;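 active = normalized GFP-positive differentiation at or above the plate's own cutoff, the solvent-only control mean plus 3 SD; inconclusive = no clear call, values can overlap the other calls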;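 also: cells exposed to compound for four days before flow analysis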
Glyco luc inh: blocks N-linked glycosylation in D54 reporter cells; D54 ERlucT glycosylation luciferase reporter, 24 h; percent of 100 nM tunicamycin response; reporter increase, % at 12.5 µM; 360,000 compounds, 0.23% hits; AID 588692;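 active = mean luciferase reporter signal, scaled so untreated is 0 and the glycosylation-blocking control 100, at or above a set limit in every replicate; inconclusive = mean reaches the limit but not every replicate does; inactive = mean below the limit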;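 also: luciferase carries N-glycosylation sites so blocking glycosylation raises the light; 0% = median of neutral control wells and 100% = median of 100 nM tunicamycin wells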
ABCB6 inh 2: inhibitors of human ABC transporter ABCB6; fluorescence ratio to DMSO, % at 10 µM; 360,000 compounds, 0.19% hits; K562-ABCB6 porphyrin accumulation, flow cytometry, 1 h; stronger effect = lower value;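 active = fluorescence ratio to DMSO below 75%, the collection mean minus 3 SD; inconclusive = too few cells collected in the well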;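 also: signal is porphyrin accumulated inside mitochondria; 100% equals median channel fluorescence of DMSO control wells; lower ratio means ABCB6 inhibition with less porphyrin fluorescence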
Target sequence (Q9NP58 whole entry, looked up): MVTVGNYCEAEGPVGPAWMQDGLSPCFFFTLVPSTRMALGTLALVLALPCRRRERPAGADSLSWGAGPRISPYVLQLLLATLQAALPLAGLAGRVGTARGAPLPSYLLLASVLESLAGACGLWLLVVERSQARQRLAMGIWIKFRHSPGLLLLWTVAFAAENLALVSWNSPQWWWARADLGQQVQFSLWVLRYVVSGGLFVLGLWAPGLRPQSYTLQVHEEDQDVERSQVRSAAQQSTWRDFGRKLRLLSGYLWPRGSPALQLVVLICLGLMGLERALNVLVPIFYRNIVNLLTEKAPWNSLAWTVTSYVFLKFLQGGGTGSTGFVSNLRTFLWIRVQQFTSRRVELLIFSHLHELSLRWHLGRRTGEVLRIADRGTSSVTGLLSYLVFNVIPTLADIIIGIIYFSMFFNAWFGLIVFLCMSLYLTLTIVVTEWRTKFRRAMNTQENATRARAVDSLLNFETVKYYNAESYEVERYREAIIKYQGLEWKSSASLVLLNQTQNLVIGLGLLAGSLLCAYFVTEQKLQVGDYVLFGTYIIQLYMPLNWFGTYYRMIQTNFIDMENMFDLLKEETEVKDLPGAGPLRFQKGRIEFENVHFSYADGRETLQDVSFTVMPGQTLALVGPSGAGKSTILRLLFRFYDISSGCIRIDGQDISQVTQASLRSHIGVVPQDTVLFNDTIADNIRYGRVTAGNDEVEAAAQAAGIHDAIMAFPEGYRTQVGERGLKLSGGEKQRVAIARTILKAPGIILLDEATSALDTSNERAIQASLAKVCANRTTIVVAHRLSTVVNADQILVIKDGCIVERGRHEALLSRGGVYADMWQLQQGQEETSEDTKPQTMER
Myeloid diff: promotes myeloid progenitor differentiation | shares compounds with Myeloid diff MLP | ER-HoxA9 myeloid progenitors, GFP/Mac1 double-positive flow | calls only | 2,300 compounds, 2% hits | AID 651706;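 active = share of green or green-and-red cells above 9 and 9% in run 1 or 4 and 3% in run 2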
GFP autofluor: counter-screen for myeloid differentiation promoters: compound fluorescence. shares compounds with Myeloid diff MLP. ER-HoxA9 myeloid progenitors, no estrogen, GFP autofluorescence flow cytometry; vehicle wells 0%, positive control 100%. fluorescence response, % (test concentration not listed). 2,300 compounds, 7.4% hits;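 active = over 5% cells positive for green fluorescent reporter, or over 2% positive for both it and APC stain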;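 also: range taken on the double positive population between DMSO and positive control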
The depositor's hits bear a star; i = inactive; ? = inconclusive; . = no result given; + = active, no number. In the library only some 1.6% were active in any assay of this set; here they are far more common.

SMILES	Vif inh	RAD54 branch	Myeloid diff MLP	Glyco luc inh	ABCB6 inh 2	Myeloid diff	GFP autofluor
O=C(C[C@@H]1CC[C@@H](NC(=O)Nc2cc(F)ccc2F)[C@@H](CO)O1)Nc1ccccc1	.	-8	.	.	.	.	.
COc1ccc(S(=O)(=O)Nc2ccccc2C)cc1	.	6	i	.	96	i	0
CCc1nonc1NC(=O)COc1ccc(Cl)c(C)c1	-1	.	i	0	102	i	0
Cc1cccc(NC(=O)CCc2nc3sc4c(c3c(=O)[nH]2)CCCC4)n1	-1	-7	i	3	99	.	.
Cc1cccc(NC(=O)CNC(=O)CCc2nc3sc4c(c3c(=O)[nH]2)CCCC4)c1C	-14	9	+	4	98	i	0
Cc1ccc(S(=O)(=O)Nc2cccc(C(=O)NCc3cccnc3)c2)cc1F	7	-10	i	13	106	i	0
COc1ccc(C)cc1NC(=O)n1ncc2cc(Cl)ccc21	5	3	+	1	107	+	0
COc1cc(CNc2ccc(N3CCN(C(C)=O)CC3)cc2)ccc1OCc1ccc(F)cc1	-24	.	i	2	95	i	0
CN(Cc1ccccc1)C(=O)c1ccc(NC(=O)Cc2cccc(NC(=O)C3CCCN(C(=O)C4CCCCC4)C3)c2)cc1 (stereo unspecified)	-1	-7	i	0	100	i	0
O=C(C[C@@H]1C=C[C@H](NC(=O)Nc2ccc(F)cc2)[C@@H](CO)O1)NCc1cccc(F)c1	.	-2	.	.	.	.	.
COc1ccc2nc(C)cc(SCC(=O)NNC(=O)COc3ccc(C)cc3)c2c1	12	1	i	-2	91	i	0
CC(C)OC(=O)N(C)C[C@@H]1OCc2ccccc2-c2ccccc2C(=O)N([C@@H](C)CO)C[C@@H]1C	.	4	.	.	.	.	.
CCOC(=O)c1c(N)c(C#N)cn1-c1ccccc1	7	1	i	-1	97	.	.
CC1CCc2c(sc(Nc3nc4c(F)cccc4s3)c2C(N)=O)C1 (stereo unspecified)	1	.	+	2	92	i	6.4*
O=C(Nc1ccc(S(=O)(=O)N2CCCCC2)cc1)C1CCCN(C(=O)c2ccc(Cl)cc2)C1 (stereo unspecified)	-21	.	i	-2	96	i	2
CCn1nnnc1SCC(=O)N1CCCc2ccccc21	.	-12	i	1	112	i	0
COc1ccc(S(=O)(=O)Nc2cccc3ccc(O)cc23)cc1	?	9	i	20	102	.	.
O=C(NCc1ccccc1Cl)C1CCCN(S(=O)(=O)c2cccc3nsnc23)C1 (stereo unspecified)	-6	-4	i	-3	92	i	0
CCOC(=O)C1CCN(C(=O)COC(=O)/C=C/c2ccc([N+](=O)[O-])cc2)CC1	-4	-9	i	-1	98	i	2
Cc1ccc(S(=O)(=O)N(C)C[C@H]2Oc3c(NC(=O)Nc4cccc5ccccc45)cccc3C(=O)N([C@@H](C)CO)C[C@@H]2C)cc1	-5	7	i	6	96	i	0
COc1ccc(NC(=O)N(C)C[C@@H]2OCCCC[C@H](C)Oc3ccc(NC(=O)Nc4ccc(C(F)(F)F)cc4)cc3C(=O)N([C@@H](C)CO)C[C@H]2C)cc1	.	6	.	.	.	.	.
Cc1c(CCC(=O)O)c(=O)oc2cc3occ(-c4ccc(F)cc4)c3cc12	4	.	i	2	100	.	.
CC1Cc2nc(SCC(=O)N3CCCc4ccccc43)n(C)c(=O)c2S1 (stereo unspecified)	-6	-5	i	-2	99	i	1
CO[C@H]1CN(C)C(=O)c2cc(NC(=O)C3CC3)ccc2OC[C@H](C)N(CC2CCOCC2)C[C@H]1C	.	-13	.	.	.	.	.
CCCCCC(=O)Nc1cc(N(C)C)nc2ccccc12	-6	-3	i	-1	90	.	.
CC(Oc1ccc(Cl)cc1Cl)C(=O)NCCCn1ccnc1 (stereo unspecified)	0	-1	+	-1	94	i	0
CC(C)(C)N/N=C1\CC(c2ccccc2)Oc2ccccc21 (stereo unspecified)	-7	.	i	-3	105	.	.
